Records with an inconclusive call do not appear. The source made the active and inactive calls. Unless noted, calls come from the whole dose curve; as a rule, active = well fitted curve in the direction sought with a large enough effect in the repeat runs; inconclusive = weak or mixed curves; inactive = no such curve, though single readings can be large; an effect the other way counts as inactive or inconclusive.
Legend:
[1] = qHTS assay to identify small molecule agonists of the peroxisome proliferator-activated receptor delta (PPARd) signaling pathway - cell viability counter screen (AID 743211); note: nearly all actives have a fitted effect of over 55% in size
Outline: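 Following 5 h plating at 37 C and 5% CO2, PPARd UAS-bla HEK293H cells took up test compounds for 17 h. Viability was quantified by luminescence 30 min after CellTiter-Glo addition at room temperature.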

[2] = target: Peroxisome proliferator-activated receptor delta (Homo sapiens) (UniProt Q03181); assay: qHTS assay to identify small molecule agonists of the peroxisome proliferator-activated receptor delta (PPARd) signaling pathway (AID 743212; calls by dose curve; note: potency is the fitted concentration of half-maximal effect)
Chain of Peroxisome proliferator-activated receptor delta (Homo sapiens) (Q03181 whole entry, looked up): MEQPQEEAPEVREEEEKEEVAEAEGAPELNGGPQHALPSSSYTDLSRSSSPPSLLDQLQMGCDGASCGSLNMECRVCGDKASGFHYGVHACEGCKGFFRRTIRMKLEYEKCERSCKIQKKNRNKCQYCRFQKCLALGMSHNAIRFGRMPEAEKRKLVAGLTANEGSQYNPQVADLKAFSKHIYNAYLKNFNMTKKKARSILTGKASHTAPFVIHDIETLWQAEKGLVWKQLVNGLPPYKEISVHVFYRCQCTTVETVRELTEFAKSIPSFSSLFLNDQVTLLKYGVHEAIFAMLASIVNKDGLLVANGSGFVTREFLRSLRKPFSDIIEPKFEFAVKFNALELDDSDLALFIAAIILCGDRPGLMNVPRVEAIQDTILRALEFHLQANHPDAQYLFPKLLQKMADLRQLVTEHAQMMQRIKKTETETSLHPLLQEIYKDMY
Outline: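 A PPARd-bla HEK293H line with beta-lactamase under an Upstream Activator Sequence is treated with compounds at 37 C. Substrate loading for 2 h at room temperature precedes the fluorescence measurement.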

[3] = qHTS assay to identify small molecule antagonists of the peroxisome proliferator-activated receptor delta (PPARd) signaling pathway - cell viability counter screen (AID 743213); note: nearly all actives have a fitted effect of over 50% in size
Outline: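 Cytotoxicity counter screen: CellTiter-Glo luminescence read 30 min after addition, in the same wells as the reporter assay. There, PPARd UAS-bla HEK293H cells (3000/well) were treated 17 h at 37 C with compound and 300 nM L165041.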

[4] = target: Peroxisome proliferator-activated receptor delta (Homo sapiens) (UniProt Q03181); assay: qHTS assay to identify small molecule antagonists of the peroxisome proliferator-activated receptor delta (PPARd) signaling pathway (AID 743215; active = well fitted inhibition curve with a large enough effect in the signal ratio in the repeat runs, not every such curve was filed as active; the % refers to the signal ratio;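 note: cells stimulated with agonist L165041 at 300 nM final during compound exposure; series mostly up to about 62 µM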)
Outline: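 Antagonist-mode beta-lactamase reporter screen: HEK293H cells with UAS-bla under PPARd control, stimulated by 300 nM L165041 (final) alongside test compound for 17 h at 37 C, then FRET fluorescence after 2 h substrate incubation.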

[5] = target: Bile acid receptor (Homo sapiens) (UniProt Q96RI1); assay: qHTS assay to identify small molecule antagonists of the farnesoid-X-receptor (FXR) signaling pathway (AID 743217; active = well fitted inhibition curve with a large enough effect in the signal ratio in the repeat runs, not every such curve was filed as active; the % refers to the signal ratio)
Chain of Bile acid receptor (Homo sapiens) (Q96RI1 whole entry, looked up): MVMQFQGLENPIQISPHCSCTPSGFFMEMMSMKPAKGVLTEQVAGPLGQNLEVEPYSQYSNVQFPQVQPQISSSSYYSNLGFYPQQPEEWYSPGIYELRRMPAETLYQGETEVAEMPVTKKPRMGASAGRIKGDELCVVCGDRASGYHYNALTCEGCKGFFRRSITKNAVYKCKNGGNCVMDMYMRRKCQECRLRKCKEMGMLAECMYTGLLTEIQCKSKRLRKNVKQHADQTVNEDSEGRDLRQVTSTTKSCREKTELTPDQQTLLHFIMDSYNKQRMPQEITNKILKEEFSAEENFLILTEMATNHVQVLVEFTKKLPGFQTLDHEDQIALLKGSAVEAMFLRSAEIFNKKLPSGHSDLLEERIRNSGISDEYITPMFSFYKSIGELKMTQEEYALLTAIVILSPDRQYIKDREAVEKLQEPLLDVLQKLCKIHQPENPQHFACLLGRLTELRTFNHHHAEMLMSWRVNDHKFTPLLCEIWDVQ
Outline: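 Beta-lactamase reporter under UAS control in HEK 293T cells; compound exposure 16 h at 37 °C in the presence of chenodeoxycholic acid (50 uM final); signal from B/G FRET substrate after 2 h at room temperature.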

[6] = qHTS assay to identify small molecule agonists of the farnesoid-X-receptor (FXR) signaling pathway - cell viability counter screen (AID 743218); note: nearly all actives have a fitted effect of over 45% in size
Outline: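 In GeneBLAzer FXR-UAS-bla HEK 293T cells, compounds act for 16 h at 37 C. Cell viability is then scored in the reporter wells by CellTiter-Glo, 30 min at RT, luminescence.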

[7] = qHTS assay to identify small molecule antagonists of the farnesoid-X-receptor (FXR) signaling pathway - cell viability counter screen (AID 743221; active = well fitted cell-killing curve with a large enough effect in the repeat runs, not every such curve was filed as active; note: nearly all actives have a fitted effect of over 50% in size)
Outline: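 Compound effects on cell number were measured as CellTiter-Glo luminescence in HEK 293T cells expressing FXR-UAS-bla, after 16 h at 37 C with 50 uM CDCA (final).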

[8] = target: Vitamin D3 receptor (Homo sapiens) (UniProt P11473); assay: qHTS assay to identify small molecule antagonists of the vitamin D receptor (VDR) signaling pathway (AID 743223; active = well fitted inhibition curve with a large enough effect in the signal ratio in the repeat runs, not every such curve was filed as active; the % refers to the signal ratio)
Chain of Vitamin D3 receptor (Homo sapiens) (P11473 whole entry, looked up): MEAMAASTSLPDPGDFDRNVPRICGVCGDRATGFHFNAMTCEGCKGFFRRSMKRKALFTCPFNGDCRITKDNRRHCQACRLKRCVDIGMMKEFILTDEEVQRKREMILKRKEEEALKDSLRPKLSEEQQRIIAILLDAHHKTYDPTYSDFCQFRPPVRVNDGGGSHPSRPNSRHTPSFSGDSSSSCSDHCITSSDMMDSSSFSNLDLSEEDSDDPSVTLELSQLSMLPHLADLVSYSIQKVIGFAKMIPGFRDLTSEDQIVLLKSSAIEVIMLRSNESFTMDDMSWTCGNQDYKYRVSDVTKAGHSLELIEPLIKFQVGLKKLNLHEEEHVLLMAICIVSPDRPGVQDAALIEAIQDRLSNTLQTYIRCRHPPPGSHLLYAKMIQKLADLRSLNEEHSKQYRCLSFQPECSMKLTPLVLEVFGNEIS
Outline: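 Beta-lactamase activity in VDR-bla cells is measured by FRET substrate fluorescence (2 h, room temperature) after cells spend 16 h at 37C with test compound and 3 nM final 1alpha,25-dihydroxyvitamin D3.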

[9] = qHTS assay to identify small molecule agonists of the vitamin D receptor (VDR) signaling pathway - cell viability counter screen (AID 743224); note: series mostly up to about 63 µM; nearly all actives have a fitted effect of over 50% in size
Outline: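 VDR-bla cell line, quantitative HTS format; 16 h compound incubation (37C, 5% CO2); ATP-based CellTiter-Glo luminescence measured in the reporter assay wells.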

[10] = qHTS assay to identify small molecule antagonists of the vitamin D receptor (VDR) signaling pathway - cell viability counter screen (AID 743225); note: nearly all actives have a fitted effect of over 50% in size
Outline: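 In this counter screen, VDR-bla HEK 293T cells receive test compound plus 3 nM final calcitriol for 16 h at 37C. Room-temperature steps of 2 h with the beta-lactamase substrate, then 30 min with CellTiter-Glo, precede the luminescence read.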

[11] = qHTS assay to identify small molecule agonists of the NFkB signaling pathway (AID 1159509; active = well fitted curve in the direction sought with a large enough effect in the signal ratio in the repeat runs, not every such curve was filed as active; the % refers to the signal ratio; note: series mostly up to about 61 µM)
Outline: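 NFkB-bla ME-180 cells carry a beta-lactamase reporter under an NF-kB response element. They were plated overnight, then exposed to compounds for 5 h at 37 C. Read-out is LiveBLAzer FRET after 1.5 hr at room temperature (405 nm excitation; 460/530 nm emission).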

[12] = qHTS assay to identify small molecule agonists of the NFkB signaling pathway - cell viability counter screen (AID 1159515; calls by dose curve; note: series mostly up to about 61 µM; nearly all actives have a fitted effect of over 55% in size)
Outline: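 Viability in NFkB-bla ME-180 cells was measured by CellTiter-Glo luminescence, 30 min room temperature, in wells already treated 5 hr with compounds and read for reporter FRET.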

[13] = qHTS assay to identify small molecule agonists of the endoplasmic reticulum stress response signaling pathway - cell viability counter screen (AID 1159517; calls by dose curve; note: nearly all actives have a fitted effect of over 50% in size; note: potency is the fitted concentration of half-maximal effect)
Outline: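 CellTiter-Glo was added to wells already read for beta-lactamase FRET, and luminescence was recorded 30 min later. Cells: ESRE-bla HeLa, 1,500 per well, compound exposure 5 hr at 37 C.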

[14] = qHTS assay to identify small molecule antagonists of the retinoid-related orphan receptor gamma (ROR-gamma) signaling pathway - cell viability counter screen (AID 1159520); note: nearly all actives have a fitted effect of over 50% in size; note: potency is the fitted concentration of half-maximal effect
Outline: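 Tet-on ROR gamma CHO cells (1,000/well) were plated 4 hr, given compounds in DMSO for 2 hr at 37 C, then induced with 1 uM final doxycycline for 16 hr. Viability was read as ATP by CellTiter-Glo luminescence after 30 min.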

[15] = qHTS assay to identify small molecule agonists of the AP-1 signaling pathway (AID 1159526; calls by dose curve)
[16] = target: Vitamin D3 receptor (Homo sapiens) (UniProt P11473); assay: qHTS assay to identify small molecule agonists of the vitamin D receptor (VDR) signaling pathway (AID 743222; calls by dose curve)
Outline: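 Agonist activity measured in VDR-bla reporter cells. Exposure 16 h, 37C, 5% CO2; detection by B/G FRET substrate, 2 h RT.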

[17] = target: Bile acid receptor (Homo sapiens) (UniProt Q96RI1); assay: qHTS assay to identify small molecule agonists of the farnesoid-X-receptor (FXR) signaling pathway (AID 743220; active = well fitted activation curve with a large enough effect in the signal ratio in the repeat runs, not every such curve was filed as active; the % refers to the signal ratio)
Outline: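 Beta-lactamase reporter under UAS control in GeneBLAzer FXR HEK 293T cells (5000/well) measured with LiveBLAzer FRET substrate after 2 h at room temperature. Compound exposure lasted 16 h at 37C.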

[18] = qHTS assay to identify small molecule agonists of the AP-1 signaling pathway - cell viability counter screen (AID 1159525; calls by dose curve; note: nearly all actives have a fitted effect of over 55% in size)
Outline: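 ME-180 AP-1-bla, 2500 cells/well, Opti-MEM + 0.5% dialyzed FBS; overnight 37 °C; cpd 15-pt titration, 5 h 37 °C; CellTiter-Glo 30 min RT; luminescence read; normalised to TOAB and DMSO controls.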

Measured: Potency

COc1ccc(OC(=O)N(CC(=O)O)Cc2ccc(OCCc3nc(-c4ccccc4)oc3C)cc2)cc1
active: [2] 8.41 µM
not listed: [16] | [17] | [18]
inactive: all other assays above

Nc1cccc2c1CN(C1CCC(=O)NC1=O)C2=O (stereo unspecified)
not listed: [5] | [8] | [17] | [18]
inactive: all other assays above

O=C(CCc1ccc(O)cc1)c1c(O)cc(O)cc1O
not listed: [16]
inactive: all other assays above

O=C1c2ccccc2C(=O)C1(O)O
inactive: [1] | [3] | [6] | [7] | [8] | [9] | [10] | [11] | [12]
active: [13] 49.2 µM | [14] 61.4 µM

CCCCCCCCN
not listed: [5] | [13] | [16] | [17]
inactive: all other assays above

From PubChem BioAssay (Tox21)
